Laboratory results as given in PubChem BioAssay AID2685 (National Center for Advancing Translational Sciences (NCATS), 2010).
Among all 320,000 compounds or so, about 2,100 (0.66%) were called active. About 53% were inconclusive and are not listed. Calls come from the whole dose curve; as a rule, active = well fitted inhibition curve with a large enough effect in the signal ratio, with a control signal flat (not every such curve was filed as active); inconclusive = small, poorly fitted or top-dose-only effect, or effect the other way, or a change in a side signal; inactive = flat fitted curve, though single readings scatter; the % refers to the signal ratio. The sample as a whole holds a higher share of actives than the screen did.

Assay: qHTS Assay for Lipid Storage Modulators in Drosophila S3 Cells;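 for cell number change: cells counted by Cell Tracker Red CMTPX staining in the red channel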
Conditions: BODIPY lipid droplet fluorescence, 18-24 h, cells fed with added oleic acid; cell number change: measured here: cell count max response; series mostly up to 46.1 µM
In short: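 Laser-scanning cytometry quantifies lipid droplet accumulation (500–530 nm total intensity; droplet/cell object ratio) in oleic acid-fed (400 uM added) Drosophila S3 cells treated with a concentration series. 20 uM Triacsin C defined 100% inhibition.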
Potency is the fitted concentration of half-maximal effect.

SMILES | Potency | cell number change [%]
CNCc1ccccc1OCC(=O)Nc1ccccc1 | inactive | -38.8
Cc1ccc(N(C)S(=O)(=O)c2c[nH]c3ccc([N+](=O)[O-])cc23)cc1 | inactive | 2.95
O=C(Nc1nnc(-c2cccs2)o1)C1CC1 | inactive | -5.18
COc1ccc(C(=O)NC2CCCCCC2)cc1S(=O)(=O)Nc1ccc(Br)cc1 | inactive | -11.3
Cc1nn(CC#N)c(=O)n1-c1ccccc1 | inactive | 5.19
Cc1cc(C)cc(N(CC(=O)NC2CCCC2)C(=O)c2csnn2)c1 | inactive | 20
NC(=O)CC(NC(=O)Cc1ccc(Br)cc1)c1ccc(NCCc2ccc(Cl)cc2)c([N+](=O)[O-])c1 (stereo not drawn) | inactive | -9.69
OCCN1CCN(c2cc(C(F)(F)F)nc3c(F)cccc23)CC1 | inactive | 16.3
COc1ccccc1NC(=O)C1CCCN(S(=O)(=O)c2cnc[nH]2)C1 (stereo not drawn) | inactive | 1.66
CCCCN(c1ccccc1)S(=O)(=O)c1cccc2cccnc12 | inactive | 
Nc1cc(N)nc(SCC(=O)N2CCCCC2)n1 | inactive | 2.45
CC(Sc1cnccn1)C(=O)O (stereo not drawn) | inactive | -4.62
O=C(CCl)N1c2ccccc2OCC1c1ccccc1 (stereo not drawn) | inactive | -20.4
CC(=O)NC(c1ccc(C(C)C)cc1)c1ccc2cccnc2c1O (stereo not drawn) | inactive | 
Cc1cc(OCCCC(=O)Nc2cccc(-n3cnnn3)c2)ccc1Cl | 3.26 µM (active) | 3.23
c1cncc(CNc2ncnc3sccc23)c1 | inactive | -4.09
O=C(Nc1ccccc1N1CCOCC1)c1ccc([N+](=O)[O-])o1 | inactive | -0.54
COc1ccc(NC(C)c2ccccc2)cc1 (stereo not drawn) | inactive | -5.31
CCN1CCN(c2ccccc2NC(=O)C(C)Oc2ccc(C(C)=O)cc2)CC1 (stereo not drawn) | 18.4 µM (active) | -13.7
CCN(CC)C(=O)CSc1nc(C)cc(C)n1 | inactive | -1.44

SMILES | Potency | cell number change [%]
CCOC(=O)CSc1[nH]c(=O)cc(C)c1C#N | inactive | 23.9
CCNS(=O)(=O)c1ccc(Br)c(OC)c1 | 25.9 µM (active) | -59.3
COC(C(=O)Nc1ccnn1C1CCN(Cc2ccc(C)s2)CC1)c1ccccc1 (stereo not drawn) | inactive | -1.51
Cc1cc(C)cc(NC(=O)CN2CCN(c3ncccn3)CC2)c1 | inactive | 8.39
Nc1ncc(-c2nnnn2-c2ccc(Cl)cc2)c(-c2ccc(Cl)cc2)n1 | inactive | 22.6
CCC(C(=O)Nc1cccnc1)n1c(=O)[nH]c2ccccc2c1=O (stereo not drawn) | 18.4 µM (active) | -16
CS(=O)(=O)c1ccccc1C(=O)N(CCc1ccccc1)Cc1ccccc1 | inactive | -4.69
CCc1ccc(-c2cc(C)no2)cc1S(=O)(=O)N1CCOc2ccccc21 | 16.4 µM (active) | -0.472
CCC(C)(C)NC(=O)C(c1ccc(OC)cc1)N(C(=O)CCC(=O)Nc1cc(C)on1)C1CC1 (stereo not drawn) | inactive | -1.32
NC(=O)C1(N2CCCCC2)CCN(C(=O)CSc2nc3ccccc3s2)CC1 | inactive | -22.8
CC(C)(C)c1nc(CN2CCOCC2)cc(CN2CCOCC2)c1O | inactive | 19.4
O=C(COC(=O)CC1CCCC1)Nc1ccc(Cl)cn1 | inactive | 2.11
O=C(O)CCC(=O)OCC1CCCCC1 | inactive | 6.49
Cc1ccc(-c2ccc(S(=O)(=O)N3CCCC3)cc2)cc1 | inactive | 
Cc1onc(-c2ccccc2Cl)c1C(=O)Nc1ccccc1 | inactive | 6.9
Cc1ccc(Cl)cc1NC(=S)N(CCN(C)C)C(C)c1ccccn1 (stereo not drawn) | inactive | 25.6
NNC(=O)c1ccc2[nH]c3c(c2c1)CCCC3 | inactive | 7
Cc1cc(C)c(OCC(=O)OCC(=O)NC2CCCCCCC2)c(C)c1 | 1.84 µM (active) | 19.3
CSC1=NNC(c2ccc(C(C)(C)C)cc2)=NN1 | inactive | 21
Cc1ccccc1-n1c(C)n[nH]c1=S | inactive | 1.24

SMILES | Potency | cell number change [%]
CC(C)Oc1ccc(CNC(=O)C2CCCN(S(=O)(=O)N3CCOCC3)C2)cc1 (stereo not drawn) | inactive | 24.2
COc1ccc(C)cc1NC(=O)NCCC1=CCCCC1 | inactive | 
Cc1ccc2nc(-c3ccccc3)c(-c3ccccc3)nc2c1 | inactive | 8.82
COc1cccc(/C=C2\SC(=S)N(c3cccnc3)C2=O)c1OC | inactive | 12.9
Cn1c(=O)c(C(=O)NNC(=O)c2ccccc2Br)c(O)c2ccccc21 | inactive | 7.83
CCOc1ccccc1CNC(=O)CCC(=O)N1Cc2ccccc2Oc2ncccc21 | inactive | -10.6
C[C@H](NC(=O)OCc1ccccc1)c1nnc([C@H](C)NC(=O)OCc2ccccc2)o1 | inactive | 2.65
S=C(NCCc1ccccc1)N1CCn2cccc2C1c1ccncc1 (stereo not drawn) | 7.31 µM (active) | 15.3
COc1ccc(CC(=O)Nc2ccc(/C(C)=N\NC(=O)c3ccc(Br)o3)cc2)cc1 | inactive | 2.49
CCOCCCNS(=O)(=O)c1cc2[nH]c3c(c2cc1C)C(=O)CC(C)(C)C3 | inactive | 16.9
COc1cccc(N2C(=NC(=O)CCC3CCCC3)SC3CS(=O)(=O)CC32)c1 (stereo not drawn) | 11.6 µM (active) | 4.89
CCC(OC(=O)c1nsc(Cl)c1Cl)C(=O)NCc1cccs1 (stereo not drawn) | inactive | 3.99
CC(=O)C(Sc1ccc2nnc(-c3ccncc3)n2n1)C(C)=O | inactive | 11
Cc1ccc2nc3sc(-c4nnc(-c5ccccc5[N+](=O)[O-])o4)c(N)c3cc2c1 | inactive | 
Clc1ccc(N2CCN(Cc3ccco3)CC2)cc1 | inactive | 9.59
Cc1cc(C)c(-c2cc(C(=O)Nc3cc(C)ccc3C)[nH]n2)c(O)c1 | inactive | 2.08
O=S(=O)(Nc1cccnc1)c1ccc(Br)c2ccccc12 | 7.31 µM (active) | -5.22
COc1ccc(CCNC(=O)c2cc(-c3ccccc3O)n[nH]2)cc1OC | inactive | 4.36
CSCC(=O)N1CCCC(N2CCN(c3cccc(C(F)(F)F)c3)CC2)C1 (stereo not drawn) | 13 µM (active) | 7.35
